Our source for the inhibition values is PubChem BioAssay AID777 (Sanford-Burnham Center for Chemical Genomics, 2007).

In all, about 96,000 compounds went through this assay and about 19,000 (20%) were called active. Not all results are given here. A number with no mark means an inactive call.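 The calls were made as follows: active = blocking of liver enzyme CYP2C9 beyond about 50% at 5 µM (limit read from the data); inactive = the rest.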

Sequence of Cytochrome P450 2C9 (Homo sapiens) (P11712 whole entry, looked up): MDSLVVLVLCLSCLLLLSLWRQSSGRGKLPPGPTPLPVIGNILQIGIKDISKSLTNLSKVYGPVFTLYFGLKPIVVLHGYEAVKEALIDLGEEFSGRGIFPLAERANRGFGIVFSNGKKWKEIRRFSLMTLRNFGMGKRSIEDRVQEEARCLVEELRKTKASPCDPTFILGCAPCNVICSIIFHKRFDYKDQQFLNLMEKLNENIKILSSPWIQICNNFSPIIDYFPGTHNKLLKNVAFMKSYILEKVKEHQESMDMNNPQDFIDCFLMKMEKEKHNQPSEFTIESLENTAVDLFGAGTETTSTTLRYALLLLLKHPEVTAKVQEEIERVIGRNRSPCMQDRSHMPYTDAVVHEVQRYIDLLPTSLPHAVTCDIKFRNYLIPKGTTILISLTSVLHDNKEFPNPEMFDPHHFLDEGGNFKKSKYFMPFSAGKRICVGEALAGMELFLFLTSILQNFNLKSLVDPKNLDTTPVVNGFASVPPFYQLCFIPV

The test addresses Cytochrome P450 2C9 (Homo sapiens) (UniProt P11712). Briefly: blockers of cytochrome P450 2C9 activity – biochemical, luminescence, ADME assay, primary screen (AID 777). The conditions noted are these: CYP2C9 Supersomes, luciferin-H conversion, at 5 µM, stronger effect = higher value.
Turning to `CCOc1cc(C(=O)N2CCc3cc(OC)c(OC)cc3C2)ccc1OC(F)F`, the inhibition (in general, the relative decrease from the control value, in per cent) was 30.7%. In the case of `CS(=O)(=O)Nc1ccc(C(=O)N2CCCC2)cc1` it was 17.2%. Next, `CCc1ccc(CNC(=O)CCc2nc(-c3cccs3)no2)cc1`: 70.4% (active).

Regarding `COc1ccc(-c2cc(C(=O)n3cnc4ccccc43)c3ccccc3n2)cc1`, the inhibition is 92.5% (active). Consider `O=C(O)C1CCCN1S(=O)(=O)c1ccc2c(c1)CCC2` (stereo not drawn), for which the inhibition was -48.8%. In the case of `CC1CN(Cc2nc3c(c(=O)n(C)c(=O)n3C)n2Cc2cccc(Cl)c2)CC(C)O1` (stereo not drawn) it was 28%; in that of `CC(=O)Nc1cccc(NC(=O)c2c(-c3ccccc3)noc2C)c1`, 74.3% (active). In the case of `CCC(C)(NC(=O)c1ccccn1)C(=O)NC1CCCCC1` (stereo not drawn) it was 12.3%; in that of `Fc1cnc(N2CCOCC2)nc1NCc1ccccc1`, -1.5%; in that of `CC(=O)Oc1cccc(N2C(=O)C3CC=C(Cl)CC3C2=O)c1` (stereo not drawn), 3.2%. On to `COc1ccc(C(=O)CSc2nnc(COc3ccccc3)n2Cc2ccco2)cc1`, for which the inhibition is 55.9% (active). For `CN1CCN(CC(=O)C23CC4CC(CC(C4)C2)C3)CC1`, the inhibition is 5.7%.

As for `CC/S(CC1CC1(Cl)Cl)=N\S(=O)(=O)c1ccc(C)cc1` (stereo not drawn), the inhibition was -9%. For the molecule `O=C(Cc1ccc(S(=O)(=O)N2CCOCC2)s1)NCCC(c1ccccc1)c1ccccc1`, the inhibition is 71.6% (active).

As for `N#Cc1ccc(Oc2cc(C(F)(F)F)nc(-c3ccccn3)n2)cc1`, the inhibition was 42%. In the case of `CCSc1nnc(NC(=O)c2ccc(C)cc2)s1` it was 38%; in that of `CN(C)c1ccc(/C=C2\NC(=S)N(Cc3ccccc3)C2=O)cc1`, 66.2% (active); in that of `Cc1ccoc1C(=O)Nc1cccc(Oc2ccccc2)c1`, 34%.

Consider `O=C(CCn1c(SCC(=O)c2ccccc2)nc2ccccc2c1=O)NCc1ccc(F)cc1`, for which the inhibition is 91.5% (active). In the case of `Cc1cccc(NC(=O)CN2CCCN(S(=O)(=O)c3ccc(Br)s3)CC2)c1` it was 11.6%; in that of `Brc1cnc(N2CCCC2)nc1N1CCCCC1`, -15.1%. For the molecule `C=C(Br)CN1CCN(CC(=C)Br)CC1`, the inhibition was -1.7%.

With `CC(=O)CCS(=O)(=O)c1ccc(C)c(C)c1`, the inhibition was -62.6%. Consider `CCCCNC(=O)c1onc(CSc2cccc(OC)c2)c1C(=O)O`, for which the inhibition is 82.5% (active). In the case of `O=C(Nc1ccc(S(=O)(=O)N2CCCCC2)cc1)c1cnccn1` it was 23.2%; in that of `COc1ccc(CCn2nnnc2C(c2ccccc2)N2CCN(C)CC2)cc1OC` (stereo not drawn), -6%; in that of `O=C(Nc1ccccc1N1CCN(C(=O)c2ccccc2)CC1)c1ccc2c(c1)OCO2`, 83.3% (active). Next, `CC(C)n1c(C(O)c2ccccc2)nc2ccccc21` (stereo not drawn): -0.4%; `C=CCn1c(SCc2c(C(=O)OC)sc(N)c2C(=O)OC)nnc1-c1ccc(Cl)cc1`: 79% (active); `O=C(c1ccc(S(=O)(=O)N2CCOCC2)cc1)N1CCN(c2ccccc2)CC1`: -4.5%.

On to `CSCc1cc(N2CCOCC2)nc(SCc2ccc(Cl)cc2Cl)n1`, for which the inhibition was 57.5% (active). Next, `O=S(=O)(/C=C/c1ccccc1)NCCc1ccccn1`: -35.1%; `C=CCC(NCCCO)c1cccc(OC)c1OC` (stereo not drawn): -26.1%. Next, `c1ccc(CC2CCN(c3nc4ccccc4n4cnnc34)CC2)cc1`: 20.5%; `CCCOc1ccc(CN(CCO)CCO)cc1C(=O)OC`: 10.6%; `O=[N+]([O-])c1ccc(Oc2ccc(F)cc2Br)c2ccncc12`: 6.1%. In the case of `O=C(CN1CCN(c2nc(-c3ccccc3)cs2)CC1)NCc1ccc2c(c1)OCO2` it was 91.4% (active); in that of `CC(C)C(=O)NC(=S)Nc1ccccc1F`, 20.1%.

In the case of `COC(=O)C1=C(N)Oc2cc(C)oc(=O)c2C1c1cccnc1` (stereo not drawn), the inhibition is 37.9%.

Consider `C/C(=C\c1ccco1)C1Nc2cccc3cccc(c23)N1`, for which the inhibition is 55.5% (active). Next, `Cc1cccc(N(CC(=O)N2CCOCC2)S(C)(=O)=O)c1`: 3.8%; `CC(=NCc1ccco1)c1c(C(F)(F)F)[nH]n(-c2nc3ccccc3s2)c1=O`: 64.2% (active).

For the molecule `CCOc1nnc(C)c2c(C)n(-c3cccc(Cl)c3)nc12`, the inhibition is 28.6%. In the case of `Cc1cccc(N=C2NC(=O)CS2)c1C` it was 21.1%; in that of `Cc1ccc(C(=O)O)cc1S(=O)(=O)NCC1CCCO1` (stereo not drawn), 5.8%. Next, `CN(C)c1ccc(CNC2C3CC4CC(C3)CC2C4)cc1` (stereo not drawn): 4.8%; `COc1ccc(CCNC(=O)c2cc(-c3ccc4c(c3)OCO4)on2)cc1OC`: 6.7%. Take `CC(c1ccco1)N(C(=O)c1ccc(S(=O)(=O)N2CCCCC2)cc1)c1ccccn1` (stereo not drawn): the inhibition is 56.9% (active). In the case of `COc1ccc(OC)c(C2N(c3ccccn3)C(=O)C3CCCN32)c1` (stereo not drawn) it was 10.9%; in that of `CCOC(=O)c1ccc(NC(=O)Cn2nnc(-c3ccc(C)cc3)n2)cc1`, 32%; in that of `Cc1cccc(N2C(=O)C3C(c4ccccc4)OC4(C(=O)c5ccccc5C4=O)C3C2=O)c1` (stereo not drawn), -8.4%. Turning to `O=C(CSc1nnnn1-c1ccc2c(c1)CCC2)Nc1ccc2c(c1)OCCO2`, the inhibition is 0.6%. Next, `CCOC(=O)/C(C#N)=C/c1ccc(OCC(=O)Nc2ccccc2)c(OC)c1`: 14.7%. In the case of `Cc1cc(NC(=O)CSc2nnc(-c3ccc(Cl)s3)o2)no1` it was 18.4%. In the case of `CC1(C)COC(c2cccn2Cc2ccccc2Cl)=N1` it was 13.6%; in that of `COc1ccccc1-c1nnc(SCC(=O)Nc2cc(C)on2)o1`, -64.2%; in that of `CC1CN(C2CCCCC2)c2nc3c(c(=O)n(C)c(=O)n3C)n2C1` (stereo not drawn), 82.2% (active).

As for `CCn1nnc(NC(=O)c2c(OC)cccc2OC)n1`, the inhibition is -11.4%. With `O=S1(=O)CCN(Cc2ccccc2Cl)CC1`, the inhibition is 13.3%. Next, `CCCCOc1ccc(C(C)(O)CCN2CCOCC2)cc1` (stereo not drawn): -4.9%; `CC(NC(=O)Nc1ccccc1)c1ccccc1` (stereo not drawn): 7%; `Clc1ccccc1SCc1nc2ccccc2[nH]1`: 36.9%.

`Cc1cc(O)cc(O)c1C(=O)Cc1cnn(-c2ccccc2)c1`: the inhibition was 63.4% (active).

On to `Brc1ccc(/C=N/N2CCN(C3c4ccccc4-c4ccccc43)CC2)s1`, for which the inhibition is 25.4%. Next, `COC(=O)C1C(=O)c2c([nH]c(C(=O)OCCSC)c2C)CC1C` (stereo not drawn): 32.8%; `O=C(Nc1ccc(Cl)c(Cl)c1)N1CC=C(c2ccccc2)CC1`: 46.1%. As to `CCCNC(=O)c1c(N)n(-c2ccc(S(N)(=O)=O)cc2)c2nc3ccccc3nc12`, the inhibition is -2.9%. Next, `Cc1nn(Cc2ccccc2)c(Cl)c1C(=O)OC1CCOC1=O` (stereo not drawn): 5.7%; `O=C1C(=O)N(c2ccccc2)c2ccccc21`: 4.1%; `Cc1cccc(NC(=O)C2CCCN2S(=O)(=O)c2ccc(F)cc2)c1C` (stereo not drawn): -147%. As for `COc1ccc(N/N=C2/CCCCC2=O)cc1`, the inhibition is -10.8%.

For the molecule `CCN(CC)CCn1c(=S)[nH]c2ncccc2c1=O`, the inhibition is 16.3%.

Take `O=C(NCCc1ccco1)c1nn(Cc2ccccc2)c(=O)c2ccccc12`: the inhibition is 7.4%. `Cc1cc(C(F)(F)F)c(C#N)c(SCC(=O)NC2CC2)n1`: the inhibition was 17.2%. As for `COC(=O)c1ccc(/C=N\n2c(C)nnc2C)cc1`, the inhibition is -3.4%. In the case of `COc1ccc(N(Cc2cc3cc(OC)ccc3[nH]c2=O)S(C)(=O)=O)cc1` it was 26.9%.

Take `Cc1ccc(NC(=O)c2cc(-c3ccc(C)o3)nc3ccccc23)nc1`: the inhibition is 3.2%.

Regarding `Cc1ccccc1-n1c(C)cc(/C=N/NC(=O)c2ccc(CN3CCOCC3)cc2)c1C`, the inhibition is 31.2%.

Consider `CCN1CCN(c2ccc([N+](=O)[O-])cc2C(=O)c2ccc(Cl)cc2)CC1`, for which the inhibition is -60.5%. In the case of `CCc1c(C)nc2ncnn2c1N1CCC(C(=O)NCc2ccc3c(c2)OCO3)CC1` it was 12.9%; in that of `COCCN(CC(=O)Nc1ccccc1C)S(=O)(=O)c1ccc(S(=O)(=O)N2CCCC2)cc1`, 16.5%; in that of `O=C(c1ccccc1Oc1ccccc1)N1CCN(c2ccc(F)cc2)CC1`, 77% (active). Next, `Cc1nc2nc(C)c(CCC(=O)N3CCN(c4ccccc4)CC3)c(C)n2n1`: 0.9%. In the case of `Clc1ccc(CSc2nnc([C@@H]3CCCN3)o2)cc1` it was 31.8%.

Take `Cc1cc(=O)oc2cc(OC(C)C(=O)Nc3ccc(N4CCOCC4)cc3)ccc12` (stereo not drawn): the inhibition was -6.3%. As to `CC(C)(C)c1cc(CN2CCN(CCC#N)CC2)cc(C(C)(C)C)c1O`, the inhibition was 4.9%. Next, `CCN(Cc1ccccc1)C(=O)CSc1nc(C)cc2c1C(=O)OC2`: -130%; `CCOC(=O)CNC(=O)CSc1nnc(-c2cccc(OC)c2)n1CC`: 9.9%. Next, `CCCC(=O)N(CCc1ccccc1)Cc1nc2ccccc2c(=O)[nH]1`: 38.3%; `COc1ccc(NC(=O)c2c(C)oc3c2CCCC3)cc1`: 15.4%; `COc1ccc(OC)c(S(=O)(=O)Nc2ccccc2F)c1`: 57.6% (active). With `CC(=O)c1sc(NC(=O)c2cccc3ccccc23)nc1C`, the inhibition was -22.6%. Next, `CCN(CC)CCN1C(=O)C(=O)/C(=C(/O)c2ccccc2)C1c1ccccc1F` (stereo not drawn): -5.9%. In the case of `O=C(Nc1ccc2c(c1)OCCO2)C(c1ccc(F)cc1)N1CCCCC1` (stereo not drawn) it was 67.1% (active); in that of `Cc1ccccc1-n1nnc2c(=O)oc3ccccc3c21`, 5.8%; in that of `CCN(CC(=O)NC1CCS(=O)(=O)C1)c1nc(-c2cccnc2)nc2ccccc12` (stereo not drawn), 3.9%. Next, `CCN(CC)C(=O)N1CCN(C(=O)c2ccc(C)cn2)CC1`: -1%; `COc1ccc(C(CNC(=O)c2cccnc2SC)N2CCOCC2)cc1` (stereo not drawn): 6.9%.
